# Reference: PubChem BioAssay (EPA / NIEHS)
# “And” between values parts separate entries of the source, which are not always exact repeats. Equal values may be shown once. Inconclusive results are not listed. The source made the active and inactive calls. How the source made its calls, unless noted: active means hit-call score of the fitted dose curve at least 0.9, where 1 is the maximum; inconclusive means response in the unintended direction; inactive means score below 0.9.
# Columns and labels:
# [1] = tested on: Sodium/Iodide Symporter (NIS), SLC5A5 (gene 6528); test: CPHEA_Stoker_NIS_Inhibition_RAIU: CPHEA's Radioactive Iodide Uptake (RAIU) Assay for Sodium/Iodide Symporter (NIS) Inhibition, Stoker and Laws Labs (AID 2283841)
# In short: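 hNIS-HEK293T-EPA cells incubated 2 h at room temperature with compound (0.001–100 uM, 0.5% DMSO) and 329 pM final 125I in HBSS/10 mM HEPES, pH 7.4. Intracellular 125I counted; normalised to DMSO maximal uptake, triplicate, three biological replicates.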
# [2] = biological target: human Thyroid hormone Receptor alpha (TRa), THRA (gene 7067) (UniProt P10827); test: ATG_hTRa_XSP2: Attagene TRANS-FACTORIAL Multi-Species (XSP2) HepG2 Assay for human Thyroid hormone Receptor alpha (TRa) (AID 2283838)
# In short: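 HepG2 cells transiently transfected with multiplexed GAL4-UAS reporter units and exogenous NR-GAL4 chimeras; 24 h chemical exposure with 3 nM 6-alpha-fluorotestosterone and 1.5 nM norgestrel present. Reporter mRNA measured by RT-PCR, FAM labelling, HpaI digestion, capillary electrophoresis; gain-of-signal versus DMSO.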
# [3] = biological target: frog Thyroid hormone Receptor alpha (TRa), thra-a (gene 397942) (UniProt P15204); test: ATG_frTRa_XSP2: Attagene TRANS-FACTORIAL Multi-Species (XSP2) HepG2 Assay for frog Thyroid hormone Receptor alpha (TRa) (AID 2283839);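 on AC50: AC50 reflects induction of frog TRa-driven reporter mRNA above DMSO baseline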
# In short: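 Chimeric frog TRα-GAL4 activity in human liver cells measures reporter transcript induction 24 h post-dose. Detection uses RT-PCR, HpaI-digested labelled products and fluorescence capillary electrophoresis; DMSO serves as negative control.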
# [4] = biological target: human Thyroid hormone Receptor beta (TRb), THRB (gene 7068) (UniProt P10828); test: ATG_hTRb_XSP2: Attagene TRANS-FACTORIAL Multi-Species (XSP2) HepG2 Assay for human Thyroid hormone Receptor beta (TRb) (AID 2283840);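 further: actives raise reporter mRNA so potency reflects agonist-like gain of signal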
# In short: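 Gain-of-signal reporter transcription, referenced to DMSO, was measured in transiently transfected HepG2 after 24 h exposure; labeled RT-PCR products were resolved by capillary electrophoresis. Assay medium included 3 nM 6-alpha-fluorotestosterone and 1.5 nM norgestrel.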
# [5] = CEETOX_H295R_11DCORT_noMTC: CeeTox H295R High-throughput Steroidogenesis Assay for 11-Deoxycortisol (11DCORT), maximum tolerated concentration (MTC) filtered results only (AID 2283911; active means hit-call score of the fitted dose curve at least 0.9, where 1 is the maximum; inactive means score below 0.9); settings: actives raise or lower the signal
# In short: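 Forskolin-primed (10 uM, 48 h) H295R adrenal cells are dosed for 48 h at 0.1% DMSO; medium 11-deoxycortisol is quantified by LC-MS/MS against a 7-point standard curve, with activity fitted in both directions versus DMSO.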
# [6] = CEETOX_H295R_OHPREG_noMTC: CeeTox H295R High-throughput Steroidogenesis Assay for OH-Pregnenolone (OHPREG), maximum tolerated concentration (MTC) filtered results only (AID 2283912; active means hit-call score of the fitted dose curve at least 0.9, where 1 is the maximum; inactive means score below 0.9); settings: actives raise or lower the signal
# In short: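 H295R cells prestimulated 48 h with 10 uM forskolin, then exposed 48 h to compound (0.1% DMSO). 17alpha-hydroxypregnenolone in medium measured by MTBE extraction and HPLC-MS/MS; bidirectional fit vs DMSO, concentrations not MTT/MTC-filtered.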
# [7] = CEETOX_H295R_OHPROG_noMTC: CeeTox H295R High-throughput Steroidogenesis Assay for OH-Progesterone (OHPROG), maximum tolerated concentration (MTC) filtered results only (AID 2283914; active means hit-call score of the fitted dose curve at least 0.9, where 1 is the maximum; inactive means score below 0.9); settings: actives raise or lower the signal
# In short: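 H295R cells prestimulated 48 h with 10 uM forskolin, then exposed 48 h to chemical (0.1% DMSO final). 17alpha-hydroxyprogesterone in medium quantified by HPLC-MS/MS after MTBE extraction; bidirectional fitting versus DMSO, concentrations not MTC-filtered.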
# [8] = CEETOX_H295R_CORTISOL_noMTC: CeeTox H295R High-throughput Steroidogenesis Assay for Cortisol, maximum tolerated concentration (MTC) filtered results only (AID 2283916; active means hit-call score of the fitted dose curve at least 0.9, where 1 is the maximum; inactive means score below 0.9); settings: actives raise or lower the signal
# In short: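 H295R human adrenal cells prestimulated 48 h with 10 uM forskolin, then exposed 48 h to chemical in 0.1% DMSO; cortisol in medium quantified by HPLC-MS/MS; bidirectional fit vs DMSO baseline, concentrations not MTT-filtered for MTC.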
# [9] = CEETOX_H295R_CORTIC_noMTC: CeeTox H295R High-throughput Steroidogenesis Assay for Corticosterone (CORTIC), maximum tolerated concentration (MTC) filtered results only (AID 2283917; active means hit-call score of the fitted dose curve at least 0.9, where 1 is the maximum; inactive means score below 0.9); settings: actives raise or lower the signal
# In short: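 H295R adrenal cells pre-stimulated 48 h with 10 uM forskolin, then exposed 48 h to chemical in 0.1% DMSO; corticosterone in medium quantified by HPLC-MS/MS, fitted bidirectionally versus DMSO without MTT-based concentration filtering.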
# [10] = CEETOX_H295R_DOC_noMTC: CeeTox H295R High-throughput Steroidogenesis Assay for DOC, maximum tolerated concentration (MTC) filtered results only (AID 2283918; active means hit-call score of the fitted dose curve at least 0.9, where 1 is the maximum; inactive means score below 0.9); settings: actives raise or lower the signal
# In short: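 H295R cells prestimulated 48 h with 10 uM forskolin, then exposed 48 h to chemical in 0.1% DMSO. 11-Deoxycorticosterone in medium measured by MTBE extraction and HPLC-MS/MS; bidirectional fit vs DMSO, no MTC filter.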
# Sequence of frog Thyroid hormone Receptor alpha (TRa), thra-a (gene 397942) (P15204 whole entry, looked up, the tested form may be a part): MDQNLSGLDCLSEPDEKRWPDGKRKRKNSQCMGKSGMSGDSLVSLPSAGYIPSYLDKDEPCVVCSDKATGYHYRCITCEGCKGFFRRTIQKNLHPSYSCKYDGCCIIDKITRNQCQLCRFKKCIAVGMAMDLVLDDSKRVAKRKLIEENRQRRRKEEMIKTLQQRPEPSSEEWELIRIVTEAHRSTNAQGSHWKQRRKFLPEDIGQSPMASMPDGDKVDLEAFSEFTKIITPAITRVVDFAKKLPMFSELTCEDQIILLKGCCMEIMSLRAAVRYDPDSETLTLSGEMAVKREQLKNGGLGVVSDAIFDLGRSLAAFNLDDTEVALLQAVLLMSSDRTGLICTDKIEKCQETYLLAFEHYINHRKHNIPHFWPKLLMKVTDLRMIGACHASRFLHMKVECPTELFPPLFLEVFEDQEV
# Sequence of human Thyroid hormone Receptor alpha (TRa), THRA (gene 7067) (P10827 whole entry, looked up, the tested form may be a part): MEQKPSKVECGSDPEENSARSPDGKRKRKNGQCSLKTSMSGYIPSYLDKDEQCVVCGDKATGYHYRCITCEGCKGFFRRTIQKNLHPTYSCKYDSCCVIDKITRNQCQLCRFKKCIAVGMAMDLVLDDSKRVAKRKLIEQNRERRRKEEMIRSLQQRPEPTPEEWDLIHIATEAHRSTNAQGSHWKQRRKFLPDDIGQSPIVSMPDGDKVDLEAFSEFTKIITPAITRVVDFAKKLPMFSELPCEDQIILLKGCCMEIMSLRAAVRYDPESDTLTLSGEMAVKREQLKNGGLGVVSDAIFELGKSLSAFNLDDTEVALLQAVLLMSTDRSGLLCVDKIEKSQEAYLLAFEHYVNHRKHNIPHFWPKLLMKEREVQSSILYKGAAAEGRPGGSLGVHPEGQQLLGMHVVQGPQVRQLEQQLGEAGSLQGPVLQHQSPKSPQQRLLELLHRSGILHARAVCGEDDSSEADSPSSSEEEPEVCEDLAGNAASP
# Sequence of human Thyroid hormone Receptor beta (TRb), THRB (gene 7068) (P10828 whole entry, looked up): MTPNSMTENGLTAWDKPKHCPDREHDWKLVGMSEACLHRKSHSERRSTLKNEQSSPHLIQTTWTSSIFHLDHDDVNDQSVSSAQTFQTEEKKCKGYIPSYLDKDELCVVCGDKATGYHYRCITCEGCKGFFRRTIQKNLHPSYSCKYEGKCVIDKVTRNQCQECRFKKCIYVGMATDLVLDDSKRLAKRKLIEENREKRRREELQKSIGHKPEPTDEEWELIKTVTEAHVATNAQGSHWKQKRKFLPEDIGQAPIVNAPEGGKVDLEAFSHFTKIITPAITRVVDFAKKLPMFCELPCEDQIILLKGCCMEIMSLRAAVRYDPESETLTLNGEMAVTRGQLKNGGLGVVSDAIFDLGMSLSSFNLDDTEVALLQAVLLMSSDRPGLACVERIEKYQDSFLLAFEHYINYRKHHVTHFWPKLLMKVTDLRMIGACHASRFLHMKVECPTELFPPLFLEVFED
structure (smiles),measurement,setting,value
CCCCOC(=O)C(C)Oc1ccc(Oc2ccc(C(F)(F)F)cn2)cc1 (centres undefined),outcome,[1],inactive
C#C[C@]1(O)CC[C@H]2[C@@H]3CCC4=CC(=O)CC[C@@H]4[C@H]3CC[C@@]21CC,outcome,[2],inactive
same,outcome,[3],inactive
same,AC50,[4],1.44 µM (active)
CCOC(=O)C(C)Oc1ccc(Oc2nc3ccc(Cl)cc3o2)cc1 (centres undefined),outcome,[1],inactive
CC(C)(c1ccc(O)cc1)c1ccc(O)cc1,outcome,[3],inactive
same,outcome,[4],inactive
same,outcome,[1],inactive
S=C(S)NCCNC(=S)S.[Mn+2].[S-]C([S-])=NCCN=C([S-])[S-].[Zn+2],outcome,[1],inactive
Oc1ccc(C(c2ccc(O)cc2)C(Cl)(Cl)Cl)cc1,outcome,[3],inactive
same,outcome,[4],inactive
same,AC50,[1],50 µM (active)
CCCCC(CC)CN1C(=O)C2C3C=CC(C3)C2C1=O (centres undefined),outcome,[3],inactive
same,outcome,[1],inactive
CCCN(CCC)c1c([N+](=O)[O-])cc(C(F)(F)F)c(N)c1[N+](=O)[O-],AC50,[1],31.8 µM (active)
Cc1nn(C)c(Oc2ccccc2)c1C=NOCc1ccc(C(=O)OC(C)(C)C)cc1,outcome,[1],inactive
CC(=O)[C@H]1CC[C@H]2[C@@H]3CCC4=CC(=O)CC[C@]4(C)[C@H]3CC[C@]12C,AC50,[1],84.4 µM (active)
CC1(C)C(C=C(Cl)Cl)C1C(=O)OCc1cccc(Oc2ccccc2)c1 (centres undefined),outcome,[2],inactive
same,outcome,[3],inactive
same,AC50,[4],100 µM (active)
CCCCOC(=O)[C@@H](C)Oc1ccc(Oc2ccc(C(F)(F)F)cn2)cc1,outcome,[1],inactive
CC(C)CCCCCCc1ccc(O)cc1,outcome,[3],inactive
same,outcome,[4],inactive
same,outcome,[1],inactive
CCOC(=O)C(C)Oc1ccc(Oc2cnc3cc(Cl)ccc3n2)cc1 (centres undefined),outcome,[1],inactive
CCCCCCC(C)OC(=O)COc1nc(F)c(Cl)c(N)c1Cl (centres undefined),AC50,[1],11.3 µM (active)
C#CCOC(=O)[C@@H](C)Oc1ccc(Oc2ncc(Cl)cc2F)cc1,outcome,[1],inactive
N[C@@H](Cc1cc(I)c(Oc2ccc(O)c(I)c2)c(I)c1)C(=O)O,AC50,[3],0.185 nM (active) and 197 nM (active)
same,outcome,[1],inactive
O=C(O)c1ccccc1,outcome,[1],inactive
O=C(c1ccc(O)cc1O)c1ccc(O)cc1O,outcome,[3],inactive
same,outcome,[4],inactive
O=C(Nc1ccc([N+](=O)[O-])cc1Cl)c1cc(Cl)ccc1O,AC50,[1],0.111 µM (active)
c1ccc(Nc2ccccc2)cc1,outcome,[1],inactive
C=CCOC(Cn1ccnc1)c1ccc(Cl)cc1Cl (centres undefined),outcome,[2],inactive
same,outcome,[1],inactive
CN(C)C(=O)Nc1ccc(Cl)c(Cl)c1,outcome,[2],inactive
same,outcome,[3],inactive
same,outcome,[4],inactive
S=C([S-])NCCNC(=S)[S-].[Mn+2],outcome,[1],inactive
CCOC(=O)COc1cc(-n2ncc(C(F)(F)F)c(C)c2=O)c(F)cc1Cl,outcome,[1],inactive
CCCCCOC(=O)COc1cc(N2C(=O)C3=C(CCCC3)C2=O)c(F)cc1Cl,outcome,[1],inactive
CC(=O)S[C@@H]1CC2=CC(=O)CC[C@]2(C)[C@H]2CC[C@@]3(C)[C@@H](CC[C@@]34CCC(=O)O4)[C@H]12,outcome,[2],inactive
same,outcome,[3],inactive
same,outcome,[4],inactive
CCOC(=O)NCCOc1ccc(Oc2ccccc2)cc1,AC50,[1],40.2 µM (active)
CCCN(CCC)C(=O)SCC,outcome,[1],inactive
CCCCOCCOCCOCc1cc2c(cc1CCC)OCO2,outcome,[1],inactive
CCCCC(CC)COC(=O)c1ccccc1C(=O)O (centres undefined),outcome,[3],inactive
same,outcome,[5],inactive
same,outcome,[6],inactive
same,outcome,[7],inactive
same,outcome,[8],inactive
same,outcome,[9],inactive
same,outcome,[10],inactive
COC(=O)c1ccccc1C(=O)O,outcome,[5],inactive
same,outcome,[6],inactive
same,outcome,[7],inactive
same,outcome,[8],inactive
same,outcome,[9],inactive
same,outcome,[10],inactive
COC(=O)CSc1cc(N=c2sc(=O)n3n2CCCC3)c(F)cc1Cl,outcome,[1],inactive
N#CSCSc1nc2ccccc2s1,AC50,[1],50 µM (active)
CCN(Cc1c(F)cccc1Cl)c1c([N+](=O)[O-])cc(C(F)(F)F)cc1[N+](=O)[O-],outcome,[2],inactive
same,outcome,[3],inactive
same,outcome,[4],inactive
same,outcome,[1],inactive
CSC(=O)c1cccc2nnsc12,outcome,[4],inactive
same,outcome,[1],inactive
